# High-throughput results from PubChem BioAssay.
# An excerpt weighted towards active compounds, which were near 2.5% of everything screened.
# RAD52 anneal inh: inhibitors of human RAD52 DNA annealing; P43351; recombinant RAD52 DNA annealing, FRET fluorescence; inhibition, % at 18.7 µM; 360,000 compounds, 0.46% hits;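 active = every replicate showing at least 50% inhibition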
# Target sequence (P43351 whole entry, looked up): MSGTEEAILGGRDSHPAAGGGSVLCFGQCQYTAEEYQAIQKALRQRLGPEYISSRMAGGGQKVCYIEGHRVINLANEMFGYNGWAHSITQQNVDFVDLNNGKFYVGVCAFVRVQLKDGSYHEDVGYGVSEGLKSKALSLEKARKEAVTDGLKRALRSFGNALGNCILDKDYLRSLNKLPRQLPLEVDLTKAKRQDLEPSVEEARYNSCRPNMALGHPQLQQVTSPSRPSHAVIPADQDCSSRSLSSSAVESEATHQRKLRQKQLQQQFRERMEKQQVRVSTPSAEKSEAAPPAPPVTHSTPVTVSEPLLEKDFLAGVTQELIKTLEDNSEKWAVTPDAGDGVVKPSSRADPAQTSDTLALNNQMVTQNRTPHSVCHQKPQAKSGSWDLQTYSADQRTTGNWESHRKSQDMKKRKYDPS
# AF4-AF9 inh: blocks AF4 peptide binding to human AF9; P42568; AlphaScreen, biotin-AF4 peptide binding to FLAG-AF9; inhibition, % at 10 µM; 350,000 compounds, 0.47% hits; AID 651704;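 active = every replicate reaching a set inhibition limit, whatever the replicate mean, cut at about 25% in these data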
# rRNA inh HTS: selective bacterial rRNA inhibition in E. coli. GFP signal change (wild-type ribosome), % (test concentration not listed). E. coli WT GFP vs humanized-ribosome RFP mutants, fluorescence, 24 h; active compounds read low; DMSO median 0, no signal -100. 350,000 compounds, 1.6% hits;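 active = significant combined selectivity score with lowered wild-type GFP, culture density cut under 30%, mutant RFP and density less affected; inactive = any of these conditions unmet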
# Casp6 inh: blocks human caspase-6 cleavage activity. P55212. purified caspase-6, Z-VEID-R110 cleavage fluorescence. inhibition, % at 12.5 µM. 350,000 compounds, 0.53% hits. AID 686996;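 active = mean inhibition across replicates at least about 35%, with every replicate also reaching that limit, limit read from the data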
# NSD2 HMT inh: NSD2 (human) methyltransferase inhibition. O96028. inhibition, % at 12.5 µM. AID 743445. NSD2 peptide methylation, AlphaScreen, 120 min. 310,000 compounds, 0.54% hits; in the data active = inhibition above about 50%
# A number is an active result; i = inactive; ? = inconclusive; nt = no result given; ! = not confirmed by another sample.
SMILES,RAD52 anneal inh,AF4-AF9 inh,rRNA inh HTS,Casp6 inh,NSD2 HMT inh
Cc1ccc(C2=N/C(=C\c3coc4ccccc4c3=O)C(=O)O2)cc1,i,i,i,44.1,i
COc1ccc(NC(=O)N(C)C[C@@H]2OCCCC[C@H](C)Oc3ccc(NC(=O)Nc4c(C)noc4C)cc3C(=O)N([C@@H](C)CO)C[C@@H]2C)cc1,i,i,i,i,nt
Cc1cccc(C)c1OCc1nc2ccccc2[nH]1,i,i,i,43,i
O=S(=O)(c1ccc(NC(=S)N/N=C/c2ccc(O)c(O)c2)cc1)N1CCOCC1,i,i,i,40.0,i
O=c1cc(CSc2nc(NCc3ccccc3)c3ccccc3n2)nc2ccc(Cl)cn12,i,i,-32,i,i
Cc1nc(NC(=O)COC(=O)/C=C/c2ccco2)c(Cl)cc1Cl,i,i,i,50,i
COc1ccccc1Cn1c(=S)[nH]c2ccc(F)cc2c1=O,i,i,-14.0,i,i
CNC[C@H]1Oc2ccc(N(S(C)(=O)=O)S(C)(=O)=O)cc2C(=O)N(C)C[C@@H]1C,nt,nt,i,nt,nt
Cc1ccc(-c2ccc(C3[C@@H]4CN(S(=O)(=O)c5ccccc5)C[C@H]3N4)cc2)cc1 (some centres undefined),98!,i,i,i,nt
COc1cc(C)cc(C(=O)C=Cc2ccccc2)c1O,i,i,-52,i,i
CC1=CC(=O)C=CC1=Nc1ccc(N(C)C)cc1,i,91,i,i,i
Cc1nnc(SCC(=O)NCc2ccccc2Cl)[nH]c1=O,i,34,i,i,i
Cc1ccc(-n2c(C)nc3ccsc3c2=O)cc1,i,i,-36,i,i
FC(F)(F)c1ccc(Sc2n[nH]c(C(F)(F)F)n2)nc1,i,i,i,i,i
CC(C)Oc1cccc(C(=O)NC(=S)Nc2ccc(N3CCN(C)CC3)cc2)c1,i,i,-17.9,i,i
C[C@@H]1CN([C@@H](C)CO)C(=O)c2c(c3ccccc3n2C)-c2ccccc2CO[C@@H]1CN(C)C(=O)[C@H](C)c1ccccc1,i,i,i,i,nt
CO[C@@H]1CN(C)C(=O)c2ccc(NC(C)=O)cc2OC[C@@H](C)N(C(=O)CC2CC2)C[C@H]1C,i,i,i,i,nt
O=C(Nc1cccc(Oc2ccc(C(=O)O)c(C(=O)O)c2)c1)c1ccc(-c2ccccc2)cc1,i,i,i,42,i
O=C1c2ccccc2C(=O)c2c(Nc3ccc(CCO)cc3)ccc(O)c21,i,50.3,i,i,i
CCOc1cccc2sc(NC(=O)CC)nc12,i,i,-19,i,i
C/C=C/C(=O)N1CC2(CC(c3cccc(NC(=O)CC)c3)=NO2)C[C@H]1C(N)=O (some centres undefined),i,nt,i,nt,nt
NC(=O)C1C(=O)c2ccccc2C1(C[N+](=O)[O-])c1ccccc1 (centres undefined),i,i,i,69,i
CC1=NN(c2cccc(F)c2)C(=O)/C1=C/c1ccc(N(C)C)cc1,i,i,i,i,i
CCN(CC)S(=O)(=O)c1cccc(NC(=O)c2ccc(SC)cc2OC)c1,i,i,-25.1,i,nt
CCSC1=NCCN1C(=O)Cc1ccc(-c2ccccc2)cc1,i,i,i,i,nt
SMILES,RAD52 anneal inh,AF4-AF9 inh,rRNA inh HTS,Casp6 inh,NSD2 HMT inh
C[C@@H]1CCCCO[C@H](CN(C)Cc2ccc3c(c2)OCO3)[C@@H](C)CN([C@@H](C)CO)C(=O)c2cc(NS(=O)(=O)c3ccccc3)ccc2O1,i,i,i,35,nt
CC(C)CCn1c(=O)c2ccccc2c2ccccc2c1=O,nt,nt,nt,nt,i
C[C@H](CO)N1C[C@H](C)[C@H](CN(C)CC2CC2)OCCCC[C@H](C)Oc2ccc(NC(=O)Nc3cccc4ccccc34)cc2C1=O,nt,nt,i,nt,nt
COCCN(C(=O)c1cc(-c2ccco2)nc2ccccc12)c1c(N)n(Cc2ccccc2)c(=O)[nH]c1=O,i,i,i,60,i
CC(C)Cc1csc(NC(=O)c2ccc(Br)cc2)c1C(=O)O,i,i,-26,i,i
COc1cccc(CC(=O)n2nc(N)c3cc4ccc(OC)cc4nc32)c1,i,i,i,i,nt
c1ccc(-c2csc(Nc3ncccn3)n2)cc1,nt,nt,nt,nt,i
CCN(CCNCC(O)COCc1ccc(Cl)cc1)c1cccc(C)c1 (centres undefined),i,29,i,i,i
CNC[C@H]1OCCCC[C@@H](C)Oc2ccc(NC(=O)Nc3c(C)noc3C)cc2C(=O)N([C@@H](C)CO)C[C@@H]1C,i,i,i,i,nt
COc1ccc(C=CC(=O)c2cc(O)ccc2O)cc1,i,i,-36,i,i
O=C(Nc1cc(F)ccc1F)N1CC(=O)N2[C@H](CO)[C@H](c3ccc(-c4cccnc4)cc3)[C@H]2C1,i,i,i,i,nt
CC1CC(C)CN(c2oc(Cc3ccccc3)nc2C#N)C1 (centres undefined),nt,nt,nt,nt,i
C[C@H](CO)N1C[C@H](C)[C@H](CN(C)C(=O)c2ccncc2)Oc2ncc(C#CC3CC3)cc2C1=O,nt,nt,i,nt,nt
c1ccc(-c2nc(N3CCCCCC3)c3ccccc3n2)nc1,nt,nt,nt,nt,i
N=c1c2c(ncn1Cc1ccco1)Oc1c(ccc3ccccc13)C2c1ccccc1 (centres undefined),nt,nt,nt,nt,i
CC(C)NC(=O)N(C)C[C@@H]1Oc2ccc(N)cc2CC(=O)N(C)C[C@@H]1C,nt,nt,i,nt,nt
CCN(CC)CCN(C(=O)c1ccc2c(c1)OCCO2)c1nc2cc(C)cc(C)c2s1,i,i,-21,i,i
Cc1cc(C(=O)N/N=C/c2cccc(OC(=O)c3cccc(Br)c3)c2)n[nH]1,i,i,i,i,i
CCN(CC(=O)NC1CCS(=O)(=O)C1)Cc1nc2c(Br)cc(Br)cc2c(=O)[nH]1 (centres undefined),i,i,i,i,i
C[C@@H](O)C#Cc1ccc2c(c1)O[C@@H](CN(C)Cc1ccncc1)[C@@H](C)CN([C@@H](C)CO)S2(=O)=O,i,i,i,i,nt
Cc1noc(C)c1S(=O)(=O)Nc1ccc2c(c1)CC(=O)N([C@@H](C)CO)C[C@@H](C)[C@@H](CN(C)Cc1ccc(C(=O)Nc3ccccc3N)cc1)O2,i,i,i,i,nt
COc1ccc2c3c(n(C)c2c1)[C@H](CO)N(C(=O)C1CC1)CC31CN(Cc2ccccc2OC)C1,i,29,i,i,nt
COc1ccc2c(c1)c(=O)oc1c(C)c(OCc3cc(C(=O)O)oc3C)ccc12,i,i,i,51,nt
COc1ccc(CN(C)C[C@@H]2OCCCC[C@@H](C)Oc3ccc(NC(=O)Nc4ccc5c(c4)OCO5)cc3C(=O)N([C@H](C)CO)C[C@H]2C)cc1,55,i,i,i,nt
CN(CCc1ccccc1)C(=O)c1ccc(NC(=O)Cc2ccc(NC(=O)C3CCN(C(=O)C4CC4)CC3)cc2)cc1,i,?,i,i,nt
CCOC(=O)c1cnc(-n2nc(C)cc2C)nc1NC1CCCC1,i,i,-49,i,i
CCN(c1ccc(NC(=O)COC(=O)c2ccc(C)s2)cc1)C(C)C,i,i,-27,i,nt
CC(C)NC(=O)Nc1ccc2c(c1)CC(=O)N([C@@H](C)CO)C[C@H](C)[C@H](CN(C)Cc1ccc(C(=O)Nc3ccccc3N)cc1)O2,i,i,i,i,nt
